The values that follow come from PubChem BioAssay (EPA / NIEHS).

Results filed as inconclusive are left out. The source made the active and inactive calls. How the source made its calls, unless noted: active means hit-call score of the fitted dose curve at least 0.9, where 1 is the maximum; inactive means score below 0.9.

Assay [1] in a line: CEETOX_H295R_OHPROG_noMTC: CeeTox H295R High-throughput Steroidogenesis Assay for OH-Progesterone (OHPROG), maximum tolerated concentration (MTC) filtered results only (AID 2283914). As to conditions: actives raise or lower the signal. The method in brief: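 After 48 h forskolin (10 uM) prestimulation, H295R adrenal cells received test chemical in 0.1% DMSO for 48 h. Medium 17alpha-hydroxyprogesterone was MTBE-extracted and measured by HPLC-MS/MS; gain or loss relative to DMSO, no MTT-based MTC filtering.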

Assay [2] in a line: CEETOX_H295R_ANDR_noMTC: CeeTox H295R High-throughput Steroidogenesis Assay for Androstenedione (ANDR), maximum tolerated concentration (MTC) filtered results only (AID 2283915). As to conditions: actives raise or lower the signal. The method in brief: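 Androstenedione secreted into medium was measured by LC-MS/MS after MTBE extraction. Human adrenal H295R cells received 10 uM forskolin for 48 h before 48 h chemical exposure (0.1% DMSO). Gain or loss fitted against DMSO, including concentrations above the MTT-derived MTC.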

Assay [3] in a line: CEETOX_H295R_CORTISOL_noMTC: CeeTox H295R High-throughput Steroidogenesis Assay for Cortisol, maximum tolerated concentration (MTC) filtered results only (AID 2283916). As to conditions: actives raise or lower the signal. The method, then: (§1) CEETOX_H295R is a cell-based, multiplexed-readout assay that uses H295R, a human adrenal gland cell line, with measurements taken at 48 hours after chemical dosing in a 96-well plate.CEETOX_H295R_CORTISOL_noMTC is one of 12 assay component(s) measured or calculated from the CEETOX_H295R assay (11 hormones and 1 viability assay). It is designed to make measurements of hormone induction, a form of inducible reporter, as detected with absorbance signals by HPLC-MS-MS technology. The concentrations for these components have not been pre-filtered for the maximum tolerated concentration (MTC) based on the MTT assay (_noMTC).Data from the assay component CEETOX_H295R_CORTISOL_noMTC was analyzed into 1 assay endpoint. This assay endpoint, CEETOX_H295R_CORTISOL_noMTC, was analyzed with bidirectional fitting relative to DMSO as the negative control and baseline of activity. […]
(§2) Cell culture and media preparation procedures were conducted in accordance with OECD Test No. 456 guidelines, with minor modifications. […] For steroid quantification, media samples were shipped to OpAns, LLC (Durham, NC) on dry ice, and samples were thawed to room temperature prior to liquid-liquid extraction. […] Steroid hormones were separated by HPLC, eluted using a reverse phase C18 gradient with electrospray positive ionization, followed by quantification by tandem mass spectrometry (MS/MS). […]

Assay [4] can be described thus: CEETOX_H295R_CORTIC_noMTC: CeeTox H295R High-throughput Steroidogenesis Assay for Corticosterone (CORTIC), maximum tolerated concentration (MTC) filtered results only (AID 2283917). As to conditions: actives raise or lower the signal. In outline:
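Human adrenal H295R cells were prestimulated 48 h with 10 uM forskolin, then exposed 48 h to chemical in 0.1% DMSO. Medium corticosterone was MTBE-extracted and quantified by HPLC-MS/MS; bidirectional fits versus DMSO, concentrations not MTC-filtered.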

Assay [5] in a line: CEETOX_H295R_DOC_noMTC: CeeTox H295R High-throughput Steroidogenesis Assay for DOC, maximum tolerated concentration (MTC) filtered results only (AID 2283918). As to conditions: actives raise or lower the signal. In outline:
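11-Deoxycorticosterone secreted by human adrenal H295R cells quantified by HPLC-MS/MS after 48 h chemical exposure (0.1% DMSO), following 48 h 10 uM forskolin prestimulation. Concentrations not filtered by MTT-derived MTC; bidirectional fitting.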

Assay [6] can be described thus: CEETOX_H295R_ESTRADIOL_noMTC: CeeTox H295R High-throughput Steroidogenesis Assay for Estradiol, maximum tolerated concentration (MTC) filtered results only (AID 2283919). As to conditions: actives raise or lower the signal. The procedure: as §1, with “plate.CEETOX_H295R_ESTRADIOL_noMTC” for “plate.CEETOX_H295R_CORTISOL_noMTC”, “CEETOX_H295R_ESTRADIOL_noMTC” for “CEETOX_H295R_CORTISOL_noMTC”, “CEETOX_H295R_ESTRADIOL_noMTC,” for “CEETOX_H295R_CORTISOL_noMTC,”
as §2

Assay [7] in a line: CEETOX_H295R_PROG_noMTC: CeeTox H295R High-throughput Steroidogenesis Assay for Progesterone (PROG), maximum tolerated concentration (MTC) filtered results only (AID 2283920). As to conditions: actives raise or lower the signal. The method in brief: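 Progesterone secreted into medium was measured by HPLC-MS/MS after MTBE extraction, following 48 h chemical exposure (0.1% DMSO) of forskolin-prestimulated (10 uM, 48 h) H295R adrenal cells. Gain or loss fitted against DMSO; no MTC filtering.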

Assay [8] is described as follows: CEETOX_H295R_ESTRONE_noMTC: CeeTox H295R High-throughput Steroidogenesis Assay for Estrone, maximum tolerated concentration (MTC) filtered results only (AID 2283921). The note with it: actives raise or lower the signal. In outline: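 Estrone in spent medium, quantified by tandem MS following dansyl chloride derivatization, after 48 h chemical exposure (0.1% DMSO) of forskolin-prestimulated (10 uM, 48 h) H295R cells; concentrations not MTC-filtered, bidirectional fit against DMSO.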

Assay [9] is described as follows: CEETOX_H295R_TESTO_noMTC: CeeTox H295R High-throughput Steroidogenesis Assay for Testosterone (TESTO), maximum tolerated concentration (MTC) filtered results only (AID 2283924). The note with it: actives raise or lower the signal. The method in brief:
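Medium testosterone, measured by HPLC-MS/MS after liquid-liquid extraction, was fitted in both directions relative to DMSO without MTC filtering. Adrenal H295R cells received 48 h chemical exposure (0.1% DMSO final) after 48 h forskolin (10 uM) prestimulation; viability by MTT.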

The target of the next assay is PGR (gene 5241) (UniProt P06401). The assay is described as follows: TOX21_PR_BLA_Followup_Agonist_ratio: Tox21 HEK293 Progesterone Receptor (PR) Agonism Beta-lactamase Follow-Up Assay, Ratio (AID 2283933; active means hit-call score of the fitted dose curve at least 0.9, where 1 is the maximum). The method in brief: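 Ratio-based beta-lactamase reporter signal after 16 hr compound treatment of PR-UAS-bla HEK293T cells at 37C. Substrate loading lasted 2 hr at room temperature.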
Chain of PGR (gene 5241) (P06401 whole entry, looked up): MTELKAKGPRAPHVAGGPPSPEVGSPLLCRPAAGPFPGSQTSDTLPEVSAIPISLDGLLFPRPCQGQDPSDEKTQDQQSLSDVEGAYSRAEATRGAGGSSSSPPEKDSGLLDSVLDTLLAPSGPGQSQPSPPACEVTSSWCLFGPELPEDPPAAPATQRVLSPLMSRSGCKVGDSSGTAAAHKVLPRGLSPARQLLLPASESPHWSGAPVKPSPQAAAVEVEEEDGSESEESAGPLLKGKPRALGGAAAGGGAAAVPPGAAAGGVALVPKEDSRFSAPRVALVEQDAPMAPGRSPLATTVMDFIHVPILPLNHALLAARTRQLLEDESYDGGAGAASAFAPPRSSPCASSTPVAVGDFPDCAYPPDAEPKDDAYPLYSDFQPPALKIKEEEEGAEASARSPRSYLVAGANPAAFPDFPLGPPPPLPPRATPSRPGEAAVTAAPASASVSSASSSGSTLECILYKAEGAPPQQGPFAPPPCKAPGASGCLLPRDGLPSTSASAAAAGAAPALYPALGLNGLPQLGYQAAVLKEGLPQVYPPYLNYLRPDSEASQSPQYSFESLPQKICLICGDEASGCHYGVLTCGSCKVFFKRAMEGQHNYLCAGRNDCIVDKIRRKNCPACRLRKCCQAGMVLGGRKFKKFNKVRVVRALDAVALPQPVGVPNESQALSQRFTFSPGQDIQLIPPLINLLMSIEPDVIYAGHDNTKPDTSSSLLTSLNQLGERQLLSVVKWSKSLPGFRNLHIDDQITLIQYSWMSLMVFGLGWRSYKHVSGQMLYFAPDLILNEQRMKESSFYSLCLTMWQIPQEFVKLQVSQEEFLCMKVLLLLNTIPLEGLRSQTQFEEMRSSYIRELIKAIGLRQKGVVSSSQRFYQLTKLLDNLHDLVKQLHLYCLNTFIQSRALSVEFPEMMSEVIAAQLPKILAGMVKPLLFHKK

Broadly, the AC50 is the concentration giving half of the maximal activity seen. Take `Cc1cc(CCN2CCN(c3nsc4ccccc34)CC2)cc2c1NC(=O)CC2(C)C`: the AC50 was 0.756 µM (active) in assay [1]; 10 µM (active) in [3]; 2.65 µM (active) in assay [4]; 7.31 µM (active) in assay [5]; 3.98 µM (active) in [6]; 0.584 µM (active) in assay [7]. Further, the AC50 in assay [8] is 4.93 µM (active). For the same compound, the compound was classed as inactive in assay [2] and in assay [9].
As to `c1ccc2c(c1)Cc1ccccc1-2`, the call in assay [1], in [3], in assay [4], in assay [5], in assay [6] and in assay [7] was inactive. Also, in [8], the compound was classed as inactive.
As for `c1ccc2cc3c(ccc4ccccc43)cc2c1`, the result with PGR (gene 5241) was inactive.
For `CC[C@H](c1ccc(O)cc1)[C@@H](CC)c1ccc(O)cc1`, in the assay with PGR (gene 5241), the outcome was inactive.
